Measured values taken from article PMC6792352, “Limited Chemical Structural Diversity Found to Modulate Thyroid Hormone Receptor in the Tox21 Chemical Library” (Environmental Health Perspectives, 2019).
Counter-ions that a name gives are not always drawn.

What follows are compounds tested on thyroid hormone receptor (endogenous TRα and TRβ). Details: read-out: Average AC50 (uM) GH3-TRE-Antag, antagonist mode, 1 nM T3, no GH3 cytotoxicity hit.
Design: species or system GH3-TRE-Luc (rat pituitary); GH3-TRE-Luc luciferase reporter, antagonist mode against 1 nM T3, loss of signal, qHTS
Work on `Nc1nc(N)c2nc(CNc3ccc(C(=O)N[C@@H](CCC(=O)O)C(=O)O)cc3)cnc2n1` [4-Aminofolic acid] yielded an AC50 of 25.2 µM.
Compound `O=C(c1ccc(O)cc1O)c1ccc(O)cc1O` [2,2',4,4'-Tetrahydroxybenzophenone] has an AC50 of 39.2 µM.
Compound `O=[N+]([O-])c1cc[n+]([O-])cc1` [4-Nitropyridine-1-oxide] has an AC50 of 80.5 µM.
With `Cn1cnc([N+](=O)[O-])c1Sc1ncnc2[nH]cnc12` [Azathioprine] the AC50 was > 50 µM.
With `NC(N)=NCc1cccc(I)c1` [3-Iodobenzylguanidine hemisulfate] the AC50 was 16.3 µM.
With `Cc1cc(C)c(/C=C2\C(=O)Nc3ccccc32)[nH]1` [SU-5416] the AC50 was 18.1 µM.
With `O=C(c1ccc(F)cc1)C1CCN(CCn2c(=S)[nH]c3ccccc3c2=O)CC1` [Altanserin hydrochloride] the AC50 was 46.6 µM.
Work on `CCCN1C[C@H](CSC)C[C@@H]2c3cccc4[nH]cc(c34)C[C@H]21` [Pergolide methanesulfonate] yielded an AC50 of 10.1 µM.
For `O=C(/C=C/C=C/c1ccc2c(c1)OCO2)N1CCCCC1` [Piperine], the AC50 was 73.5 µM.
`CCOC(=O)Cn1cccc1-c1nc(-c2ccc(OC)cc2)c(-c2ccc(OC)cc2)s1` [Pamicogrel] showed an AC50 of 14.5 µM.
With `COC(=O)N[C@H](C(=O)N[C@@H](Cc1ccccc1)[C@@H](O)CN(Cc1ccc(-c2ccccn2)cc1)NC(=O)[C@@H](NC(=O)OC)C(C)(C)C)C(C)(C)C` [Atazanavir] the AC50 was 19.5 µM.
`CCCCNC(=O)n1c(NC(=O)OC)nc2ccccc21` [Benomyl] gave an AC50 of 8.81 µM.
With `O=C(Nc1ccccc1-c1ccc(Cl)cc1)c1cccnc1Cl` [Boscalid] the AC50 was > 100 µM.
With `CCOC(=O)OC1=C(c2cc(C)ccc2C)C(=O)N[C@]12CC[C@@H](OC)CC2` [Spirotetramat] the AC50 was 69.7 µM.
`CC(C)(C)c1ccc2c(S(=O)(=O)O)c(C(C)(C)C)ccc2c1` [Sodium dibunate] was tested, and the AC50 was > 50 µM.
For `CNC(=S)NC` [N,N'-Dimethylthiourea], the AC50 was 72 µM.
Work on `NC(=O)N(O)[C@@H]1C=C[C@H](Oc2cccc(Oc3ccc(F)cc3)c2)C1` [CJ-013790] yielded an AC50 of 81.3 µM.
Work on `CN1CCC(OC(c2ccccc2)c2ccccc2)CC1` [Diphenylpyraline hydrochloride] yielded an AC50 of 9 µM.
In the case of `Oc1c(Cl)ccc(Cl)c1Cl` [2,3,6-Trichlorophenol], the AC50 is reported as > 90 µM.
In the case of `Oc1ccc(C(=C(Cl)Cl)c2ccc(O)cc2)cc1` [Bis(4-hydroxyphenyl)-2,2-dichloroethylene], the AC50 is reported as 38.4 µM.
`CC1(C)[C@H](/C=C(\Cl)C(F)(F)F)[C@@H]1C(=O)O[C@@H](C#N)c1cccc(Oc2ccccc2)c1` [?-Cyhalothrin] was tested, and the AC50 was 33.9 µM.
`C=CCNC1=C2C[C@@H](C)C[C@H](OC)[C@H](O)[C@@H](C)/C=C(\C)[C@H](OC(N)=O)[C@@H](OC)/C=C\C=C(/C)C(=O)NC(=CC1=O)C2=O` [Tanespimycin] showed an AC50 of 0.306 µM.
In the case of `Cc1nc2ccc(CN(C)c3ccc(C(=O)N[C@@H](CCC(=O)O)C(=O)O)s3)cc2c(=O)[nH]1` [Raltitrexed], the AC50 is reported as 0.18 µM.
`Cc1ccc(/C(=C\CN2CCCC2)c2ccccn2)cc1` [Triprolidine] was tested, and the AC50 was 21.5 µM.
`OCc1c2ccccc2cc2ccccc12` [9-Anthracenemethanol] showed an AC50 of 64.3 µM.
In the case of `CCCCCCCCCCCCCOS(=O)(=O)O` [Sodium tridecyl sulfate], the AC50 is reported as 67.6 µM.
Work on `CCCCCCCCCCCC(=O)OCC(O)CO` (stereo not drawn) [1-Monolaurin] yielded an AC50 of 47.2 µM.
With `CCCCOC(=O)CC(CC(=O)OCCCC)(OC(C)=O)C(=O)OCCCC` [Acetyl tributyl citrate] the AC50 was 35.1 µM.
`c1ccc(CN(Cc2ccccc2)Cc2ccccc2)cc1` [Tribenzylamine] gave an AC50 of 90.8 µM.
In the case of `[H]/N=C(\N/C(=N/[H])Nc1ccc(Cl)cc1)NC(C)C` [Proguanil hydrochloride], the AC50 is reported as 2.32 µM.
`CCCCCCCCCCCCCCNCCO` [Myralact] was tested, and the AC50 was 22.8 µM.
Compound `Cc1ccc2oc(CN(Cc3ccccc3)C(=O)Nc3c(F)cc(F)cc3F)c(-c3ccc(Cl)cc3)c2c1` [FR145237] has an AC50 of 4.47 µM.
`COc1cc([C@@H]2c3cc4c(cc3[C@@H](O[C@@H]3O[C@@H]5CO[C@@H](C)O[C@H]5[C@H](O)[C@H]3O)[C@H]3COC(=O)[C@H]23)OCO4)cc(OC)c1OP(=O)(O)O` [Etoposide phosphate] gave an AC50 of 21 µM.
Work on `O=C(O)c1cccc(C[C@@H]2COc3ccc(OCc4nc5cc(F)ccc5s4)cc3[C@@H]2O)c1` [CP-085958] yielded an AC50 of 53.1 µM.
Work on `COc1ccccc1/C=C/C=O` [trans-2-Methoxycinnamaldehyde] yielded an AC50 of 47.6 µM.
Work on `CCN(CCCCOC(=O)c1ccc(OC)c(OC)c1)C(C)Cc1ccc(OC)cc1` (stereo not drawn) [Mebeverine hydrochloride] yielded an AC50 of 13.7 µM.
`C(COCC1CO1)OCC1CO1` (stereo not drawn) [Ethylene glycol diglycidyl ether] showed an AC50 of 38 µM.
`O=c1[nH]c(=O)n([C@H]2C[C@H](O)[C@@H](CO)O2)cc1C(F)(F)F` [Trifluridine] gave an AC50 of 23.4 µM.
`NC(=O)C1(N2CCCCC2)CCN(CCCC(=O)c2ccc(F)cc2)CC1` [Pipamperone dihydrochloride] showed an AC50 of 25.9 µM.
